Broadly, the inhibition is the change of the read-out against control, counted positive when it falls.

The campaign covered roughly 290,000 compounds. About 27,000 (9.3%) were called active. The sample holds actives, similar compounds and a random draw of the others, so the mix is not that of the screen. Values without a mark were called inactive. No stated cut-off is given here; in the data, active means inhibition mostly above about 28% (no sharp cut-off); inactive means mostly below about 43%.

This assay in a line: A qHTS for Small Molecule Inhibitors of Shiga Toxin. On inhibition: 0% is about no effect. The following applies: Vero cells, Shiga toxin protein synthesis inhibition reporter; at 38.7 µM, hits give high values. For orientation: qHTS replaces the single test concentration by a dilution series.
For `CCOC(=O)Cn1c(O)c(N=NC(=O)CNC(=O)Cc2ccccc2)c2ccccc21`, the inhibition was 13.1%.

Consider `O=C(CN(CC1CCCO1)C(=O)CNS(=O)(=O)c1ccc(Cl)cc1)NCc1ccccc1` (stereo unspecified), for which the inhibition was -14%.

Consider `CC(=O)Nc1ccc(NC(=O)C2CCCN(S(=O)(=O)c3ccc(Cl)cc3)C2)cc1` (stereo unspecified), for which the inhibition was -4.09%.

Take `COc1cc(OC)cc(-c2nnc(N(C)C(=O)c3ccncc3)s2)c1`: the inhibition is -6.02%.

For `O=C(Oc1ccc(C(=S)N2CCOCC2)cc1)c1ccc(F)cc1`, the inhibition is -4.36%.

Consider `CCn1cc(CN2CCC(C(=O)Nc3cccc(-c4cccc(Cl)c4)c3)CC2)c(C)n1`, for which the inhibition is -29.7%.

Consider `O=C(NCCCN1CCCCCC1)c1ccc(N2CCCC2=O)cc1`, for which the inhibition is 0.987%.

Take `CC(C)(C)c1ccc(NC(=O)NCc2ccco2)cc1`: the inhibition was 74.2% (active).

As for `COCCCNc1nc2c(-c3cccc(C)c3)nnn2c2ccc(Cl)cc12`, the inhibition was 9.32%.

Consider `COc1ccc(NC(=O)CSCc2ccc([N+](=O)[O-])cc2)cc1OC`, for which the inhibition is -3.27%.

In the case of `CC1CC(C)CN(CCCNC(=O)Cn2ncc3c([nH]c4ccccc43)c2=O)C1` (stereo unspecified), the inhibition was -7.63%.

`Cc1ccc(NC(=O)C2CC(c3ccc(F)cc3)=NO2)cc1` (stereo unspecified): the inhibition was -22.6%.

`O=c1[nH]c(/C=C\c2cccc(C(F)(F)F)c2)nc(O)c1[N+](=O)[O-]`: the inhibition is -8.88%.

On to `NNC(=O)c1cccc(COCC(F)(F)C(F)F)c1`, for which the inhibition was -2.2%.

Regarding `Cc1cc(C)n(-c2nnc(N3CCN(c4ccccc4)CC3)nn2)n1`, the inhibition is 35.7% (active).

Regarding `COCCCn1c(SCC(=O)NC2CCCC2)nnc1-c1ccccc1`, the inhibition is -6.72%.

Consider `COc1ccc(/C(O)=C2/C(=O)C(=O)N(c3nc(C)c(C)s3)C2c2ccco2)cc1` (stereo unspecified), for which the inhibition was 30.6%.

Take `CCN(CC)CCn1c(/N=C/c2cc(Br)ccc2O)nc2ccccc21`: the inhibition is 26.3%.

Regarding `Cc1ccc(N=Cc2c(O)cc(C)oc2=O)c(C)c1`, the inhibition was -1.09%.

Take `Cc1cccc(CCNS(=O)(=O)c2ccc3c(c2)NC(=O)CO3)c1`: the inhibition is -6.16%.

For the compound `N#CC1(NC(=O)COC(=O)CCN=C2NS(=O)(=O)c3ccccc32)CCCCC1`, the inhibition was 12.6%.

With `O=C(CNC(=O)c1ccccc1)Oc1ccc([N+](=O)[O-])cc1`, the inhibition is -10.1%.

As for `Cc1cccc(C(=O)NNC(=O)c2cccc([N+](=O)[O-])c2)c1`, the inhibition was 3.18%.

In the case of `Cc1cccc(NC(=O)c2cc([N+](=O)[O-])ccc2N2CCN(C)CC2)c1`, the inhibition was 1.74%.

Regarding `CCCCSc1nnc(-c2ccc(C)cc2)o1`, the inhibition is 63.2% (active).

`CCOC(=O)c1ccc(NC(=O)Cn2nnc(-c3ccc(C)cc3)n2)cc1`: the inhibition was -5.77%.

For `Cc1n[nH]c(=O)n1-c1ccc(Oc2ccccc2)cc1`, the inhibition is 32% (active).

Turning to `CCc1ccc(CNC(=O)CCc2nc(-c3cccs3)no2)cc1`, the inhibition is -8.04%.

Regarding `O=C(Cc1ccccc1)Nc1ccc(C(=O)Nc2ccccc2C(=O)O)cc1`, the inhibition is -19.6%.

Take `COc1cc(C(=O)OC2CCOC2=O)c([N+](=O)[O-])cc1OC` (stereo unspecified): the inhibition is -8.09%.

In the case of `O=C(NCc1cccnc1)C(=O)Nc1nc(-c2ccccc2)cs1`, the inhibition was 98% (active).

Take `CN1/C(=c2/s/c(=C3/C(=O)N(c4ccccc4)NC3=Nc3ccccc3)n(C)c2=O)C(C)(C)c2ccccc21`: the inhibition is -12.9%.

In the case of `CCC(C(=O)NC1CCCCC1)N(C(=O)c1snc(C(N)=O)c1N)c1ccc(OC)cc1OC` (stereo unspecified), the inhibition was 16.5%.

`O=C(CN1CCN(S(=O)(=O)/C=C/c2ccccc2)CC1)Nc1ccc(N2CCOCC2)cc1`: the inhibition is -7.43%.

Consider `COc1cccc(NC(=O)c2nn(C34CC5CC(CC(C5)C3)C4)cc2[N+](=O)[O-])c1`, for which the inhibition was 28.3%.

For the compound `CN1CCC(=O)N([C@H](CO)Cc2ccccc2)CC1`, the inhibition was -4.98%.

As to `CCNC(=O)COC(=O)CCNC(=O)c1cccc(C)c1`, the inhibition is 43.3%.

`C#CC(CCN1CCCCC1)(OC)c1ccccc1` (stereo unspecified): the inhibition is -17.9%.

On to `CCOC(=O)C1C/C(=C\C(C)=O)c2cccc(C(F)(F)F)c2O1` (stereo unspecified), for which the inhibition result was “inactive”.

For `O=C(NC(=S)NC1CCS(=O)(=O)C1)c1cccc([N+](=O)[O-])c1` (stereo unspecified), the inhibition was -10.3%.

As for `COc1ccc(C(=O)Nc2sc(C)c(C)c2CN2CCOCC2)cc1`, the inhibition was 82.5% (active).

For the compound `O=C(Nc1cccc([N+](=O)[O-])c1)Nn1cnnc1`, the inhibition was -6.68%.

Turning to `COc1cc(/C=N/NC(=O)c2ccc(N3CCCC3=O)cc2)ccc1O`, the inhibition is 56.5% (active).

Turning to `O=C(Nc1ccc(Cl)cc1)Nc1nnc(/C=C/c2ccccc2)s1`, the inhibition was -5.24%.

Take `c1ccc(-c2cnc(CN3CCN(c4ccccc4)CC3)o2)cc1`: the inhibition was -3.91%.

With `O=C(C[n+]1cc(Br)cc2ccccc21)c1ccc(F)cc1`, the inhibition is -6.12%.

As for `CCc1cc2c(=O)c(-c3ccon3)c(N)oc2cc1OC`, the inhibition was 82.2% (active).

`C/C(=N\NC(N)=S)c1ccncc1`: the inhibition is -3.77%.

As to `O=C(COC(=O)c1ccc(Cl)nc1)NCc1cccs1`, the inhibition was -3.54%.

Turning to `Cc1cc(N/N=C/c2ccccc2F)c2ccccc2n1`, the inhibition was 26.9%.

On to `CCSc1ccccc1C(=O)Nc1ccc2c(c1)OCO2`, for which the inhibition is 45.1%.

In the case of `CC(=O)NCCC(=O)Nc1nc(-c2ccc3c(c2)OCCO3)cs1`, the inhibition was 50% (active).

Consider `N/C(=N\OC(=O)CC1CCCCC1)c1ccccc1`, for which the inhibition is 107% (active).

As to `Cc1ccc(OS(=O)(=O)c2ccc(-c3csc(C)n3)s2)c(C)c1`, the inhibition is -11.1%.

With `CCOC(=O)c1c(C)[nH]c(C2=NNC(=NC(C)COC)SC2)c1C` (stereo unspecified), the inhibition is 75.1% (active).

As to `CN1C/C(=C/c2cccs2)C(=O)/C(=C\c2cccs2)C1`, the inhibition is 66.1%.

Regarding `Nc1nnnn1/N=C/c1cccs1`, the inhibition was -9.54%.

For `CCN(CC)c1ccc(/C=N/Nc2nc(C)cc(=O)[nH]2)cc1`, the inhibition was 2.75%.

As to `COc1ccc(/C=C/C(=O)N2CCCC2)cc1OC`, the inhibition was 3.99%.

`Cc1cc(NC(=O)CSCc2ccccc2C)no1`: the inhibition is 48.6%.

As for `Cc1ccc2c(c1)c1ncn(Cc3ccc(F)cc3)c(=O)c1n2C`, the inhibition was -13.4%.

Turning to `COC(=O)c1c(NC(=O)C2CC(C)=C(C)CC2C(=O)O)sc2c1CCCCC2` (stereo unspecified), the inhibition was -7.33%.

For `C=CCc1cccc(/C=N/NC(=O)COc2ccc(-n3cnnn3)cc2)c1O`, the inhibition is 19.1%.

As for `Cc1ccc(C2CC(c3cccc(NS(C)(=O)=O)c3)=NN2S(C)(=O)=O)cc1` (stereo unspecified), the inhibition was 77.9% (active).

For the compound `CSc1ccccc1NC(=O)c1cc(C2CC2)on1`, the inhibition is 19.8% (active).

On to `CCC(C(=O)NC1CCCC1)N(C(=O)Cn1nnc(-c2ccc(C)o2)n1)c1ccc(OC)c(OC)c1` (stereo unspecified), for which the inhibition is -7.44%.

As to `CCn1cc(CN2CCN(CC(C)(C)C)C(CCO)C2)c2ccccc21` (stereo unspecified), the inhibition was 8.71%.

As to `COc1ccc(-c2ccnc(SCC(=O)N3CCOCC3)n2)cc1`, the inhibition was 19.9%.

In the case of `CCCSc1nc2sc3c(c2c(=O)n1-c1ccc(OC)cc1)CCN(C)C3`, the inhibition is -19%.

As to `CC1=CC2=NC(=O)/C(=C/c3coc4ccccc4c3=O)C(=N)N2O1`, the inhibition was 11.7%.

`Cc1ccc(C(=O)NNc2ncnc3ccccc23)cc1`: the inhibition is 76.1% (active).

With `COc1ccc(Nc2nc(=O)[nH]nc2C)cc1`, the inhibition is 16.1%.

For `Cc1occc1C(=O)Nc1cccc(Cn2cccn2)c1`, the inhibition is 39.7%.

With `COc1ccc(/C=C/C(=O)OCC(=O)Nc2cccc(Oc3ccccc3)c2)c(OC)c1`, the inhibition was -4.44%.

As for `N/C(=N\OC(=O)c1cc(-c2ccccc2)nc2ccccc12)c1ccncc1`, the inhibition is 15.3%.

Consider `O=C(CNC(=O)c1cc2c(s1)CCC2)Nc1ccccc1Br`, for which the inhibition is 61.2% (active).

Consider `COc1ccc(-c2nonc2NC(=O)c2oc3ccc(F)cc3c2C)cc1OC`, for which the inhibition is -3.6%.

With `COc1ccc(N2C(=O)NC(NS(=O)(=O)c3ccc(Cl)cc3)(C(F)(F)F)C2=O)cc1` (stereo unspecified), the inhibition is -3.26%.

Consider `O=C(NNC(=O)c1ccc(Cl)cc1Cl)c1cccs1`, for which the inhibition is 74.9% (active).

For `Nn1c(SCc2ccccc2)nnc1C1CCCCC1`, the inhibition was 101% (active).

With `CC(C)(C)C1CCC(C(=O)NCC(c2cccs2)N2CCOCC2)CC1` (stereo unspecified), the inhibition was -2.93%.

As to `O=C(N/N=C\c1cc(Br)c(Br)o1)C1COc2ccccc2O1` (stereo unspecified), the inhibition was 10.7%.

For `CCN(CC)c1ccc(C(=O)NNC(=O)CCc2nc3ccccc3c(=O)[nH]2)cc1`, the inhibition was 10.9%.

As for `CCOC(=O)N1CCN(S(=O)(=O)c2ccc(OC)cc2)CC1`, the inhibition is -26%.

Turning to `Cc1ccc(-c2cc(C(=O)N3CCC4(CC3)OCCO4)no2)cc1`, the inhibition is 58.1% (active).

In the case of `O=C(NC1CCC(O)CC1)c1ccccc1OCc1ccc(F)cc1` (stereo unspecified), the inhibition is -2.79%.

`CCS(=O)(=O)Nc1ccc(C2=NN(C(C)=O)C(c3cccs3)C2)cc1` (stereo unspecified): the inhibition was 12.4%.

With `CCc1ccc(Oc2coc3cc(OC(=O)c4cc5ccccc5oc4=O)ccc3c2=O)cc1`, the inhibition is 22.7%.

For `O=C1/C(=C/c2ccc3c(c2)OCO3)Oc2cc(OCC(=O)N3CC(O)C[C@H]3C(=O)O)ccc21` (stereo partly specified), the inhibition was -3%.

As to `CC(=O)Nc1ccccc1C(=O)OCC(=O)c1cccc2ccccc12`, the inhibition was -4.88%.

On to `Cc1ccccc1NC(=O)CN1C(=O)N/C(=C\c2cccn2-c2cccc(C(=O)O)c2)C1=O`, for which the inhibition is -13.8%.

As to `O=C(CSc1ccccc1)Nc1nnc(/C=C/c2ccccc2)s1`, the inhibition was -38.9%.

As to `COc1ccc(CNc2ccc3c(c2)CCC3)cc1OC`, the inhibition is 37.9%.

Turning to `CN(c1ccccc1)S(=O)(=O)c1cccc(NC(=O)Cc2c(F)cccc2Cl)c1`, the inhibition is -0.293%.

In the case of `CC(=O)c1cccc(NC(=S)N2CCCC2)c1`, the inhibition was 12.2%.

As to `CCn1c(CNc2ccc(OC)cc2)nnc1SCC(=O)c1ccc(OC)cc1`, the inhibition was -15.6% (active).
